About 83,000 compounds went through this panel and 20% of them were active in at least one assay; those are over-represented in the sample as a whole.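 Method: cells in 96-well plates; compound added at one concentration; 48 h incubation; percent growth measured; values under 10 scored active.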 Calls of active or inactive are those of the source.

This experiment deals with MDA-MB-231 breast. Put plainly: NCI-60 one-dose screen, 48 h (100 = growth as untreated, 0 = no growth, -100 = all killed). To be noted: 10 µM unless noted.
On to `C(=C1c2ccccc2-c2ccccc21)c1ccncc1`, for which the growth was 44.2% (inactive).

As to `O=Nc1c2cccnc2n2nnc3ccc(Cl)cc3c12`, the growth was 13.9% (inactive).

Consider `COc1ccc(/C=C2/SC(=Nc3c(C)nn(-c4ccccc4)c3N)NC2=O)cc1`, for which the growth was 66.3% (inactive).

As to `Cc1ccc(-c2c3c(N)c4c(nc3nc3c2c(C)nn3-c2ccccc2)CCC4)cc1`, the growth was 37.4% (inactive).

For the compound `Cc1cc(-c2ccccc2)cc(C)n1`, the growth is 101% (inactive).

As to `CCSCC1CC(O)(c2ccccc2)C(c2ccccc2)C(c2ccc(Cl)cc2)O1` (centres undefined), the growth was -26% (active).

Regarding `COc1ccc(/C=C/C(=O)c2cccc(NS(C)(=O)=O)c2)cc1`, the growth is 80.5% (inactive).

Consider `Cc1[nH]cnc1/C=C1\SC(N2CCCCC2)=NC1=O`, for which the growth was 96.8% (inactive).

As to `C[N+]1(C)C2CC[C@@H]1CC(OC(=O)C(O)c1ccccc1)C2` (some centres undefined), the growth was 107% (inactive).

For the compound `CN(C)CCCN=c1cc2c(=O)n(CCCN(C)C)c(=O)c3c(NCCCN(C)C)cc4c(O)n(CCCN(C)C)c(=O)c1c4c3-2`, the growth was -0.632% (active).

Regarding `C[C@]12CC[C@H](O)CC1=CC[C@@H]1[C@@H]2CC[C@]2(C)C(c3cccnc3)=CC[C@@H]12`, the growth is 85.1% (inactive).

As for `CCOC(=O)Nc1ccc2c3c(cccc13)-c1ccccc1-2`, the growth is 35% (inactive).

On to `CSc1nc2nc3c(nc2c(=O)n1C)C(=O)c1ccccc1C3=O`, for which the growth was -4.27% (active).

On to `O=C1/C(=C\c2coc3ccccc3c2=O)c2ccccc2N1c1c(Cl)cccc1Cl`, for which the growth was 60.5% (inactive).

With `O=C(Oc1cccc2ccccc12)c1ccccc1C(=O)c1ccccc1`, the growth is 85.7% (inactive).

In the case of `O=C1N=C(N2CCOCC2)S/C1=C\c1cn(-c2ccccc2)nc1-c1ccccc1`, the growth was 52.7% (inactive).

As to `Cn1c(N2N=C(c3ccc(Cl)cc3)CC2c2ccccc2)nc(-c2ccccc2)c(C#N)c1=O` (centres undefined), the growth is 58.6% (inactive).

For `O=C(O)CNC(=O)C1(N2C(=O)c3ccccc3C2=O)CCCC1`, the growth is 101% (inactive).

Consider `c1ccc(CN=C(NCc2ccccc2)NCc2ccccc2)cc1`, for which the growth is 70.8% (inactive).

For `CN1CCN(CCCCCN=c2cc3c(=O)n(CCCCCN4CCN(C)CC4)c(=O)c4c(NCCCCCN5CCN(C)CC5)cc5c(O)n(CCCCCN6CCN(C)CC6)c(=O)c2c5c4-3)CC1`, the growth was -34% (active).

As for `Clc1ccc2c(c1)C(Br)c1cc(Cl)cc(Cl)c1-2` (centres undefined), the growth was 75.6% (inactive).

For `CCCCCCCCCCCCC1CCCC(C)C1` (centres undefined), the growth was 105% (inactive).

`CC(=O)Nc1cc2c3c(cccc3c1)-c1ccccc1-2`: the growth was 67.5% (inactive).

Turning to `Nc1ccc2c(c1)C(=O)c1cc(Cl)c(Cl)cc1-2`, the growth was 79.1% (inactive).

In the case of `CCN(CC)c1ccc(/C=C/C(=O)c2cccc(NS(C)(=O)=O)c2)cc1`, the growth was 43% (inactive).

For `Cc1ccc(OCC(=O)Nc2ccc(Oc3ccccc3)cc2)c([N+](=O)[O-])n1`, the growth is 85.4% (inactive).

For `Cc1nn(-c2ccccc2)cc1/C=C1\SC(N2CCCCC2)=NC1=O`, the growth is 76.4% (inactive).

On to `COc1ccc(C2=NN(C(N)=S)C(c3ccc4c(c3)OCO4)C2)cc1` (centres undefined), for which the growth is 48.7% (inactive).

For `COc1ccc(-c2c3c(N)nc(-c4ccncc4)nc3nc3c2c(C)nn3-c2ccccc2)cc1`, the growth was 67.6% (inactive).

With `CCOC(=O)CCC(=O)O[C@H]1[C@H](O[C@@H]2[C@@H](C)[C@H](O[C@H]3C[C@@](C)(OC)[C@@H](O)[C@H](C)O3)[C@@H](C)C(=O)O[C@H](CC)[C@@](C)(O)[C@H](O)[C@@H](C)C(=O)[C@H](C)C[C@@]2(C)O)O[C@H](C)C[C@@H]1N(C)C`, the growth was 106% (inactive).

As for `c1ccc(-c2oc(-c3ccccc3)c3ccccc23)cc1`, the growth is 91% (inactive).

Regarding `O=[N+]([O-])c1cc([N+](=O)[O-])c(N2CCCC2)cc1NN=C(c1ccc(O)cc1)c1ccc(O)cc1`, the growth is 93.6% (inactive).

With `O=C1Nc2ccc(C(=O)O)c(O)c2C1=O`, the growth was 113% (inactive).

In the case of `CCCCCCCCN(CCO)CCCCCCCC`, the growth is 117% (inactive).

In the case of `O=c1c2c(=NCCCN3CCCC3)cc3c(=O)n(CCCN4CCCC4)c(=O)c4c(NCCCN5CCCC5)cc(c(O)n1CCCN1CCCC1)c2c4-3`, the growth is -9.58% (active).

`O=C(N/N=C/c1cccc([N+](=O)[O-])c1)c1ccc(Br)o1`: the growth is 115% (inactive).

As to `Nc1ccc2c(c1)Cc1cc(Cl)c(Cl)cc1-2`, the growth is 52.5% (inactive).

On to `Nc1ncnc2c1CN(Cc1ccccc1)CC2`, for which the growth is 104% (inactive).

Regarding `CC[C@@H](C)/C=C(C)/C=C/C(O)=C1\C(=O)N[C@@H](Cc2ccc(OC(=O)[C@@](OC)(c3ccccc3)C(F)(F)F)cc2)C1=O`, the growth is 89.5% (inactive).

(Values after PubChem BioAssay (NCI).)
